Measurements published in PubChem BioAssay AID686971 (National Center for Advancing Translational Sciences (NCATS), 2013).
The campaign covered roughly 360,000 compounds. About 7,500 (2.1%) were called active. Inconclusive results (about 8%) are left out. This excerpt belongs to a sample that is enriched for actives. A number with no mark means an inactive call. Calls follow the shape of the dose curve; as a rule, active = well fitted cell-killing curve with a large enough effect; inconclusive = small, poorly fitted or top-dose-only effect, or effect the other way, or another doubt; inactive = no such curve, though single readings can be large or run the other way.

test: qHTS for induction of synthetic lethality in tumor cells producing 2HG: qHTS for the HT-1080-IDH1KD cell line; details: HT-1080 IDH1 knockdown viability, ATP luminescence, 48 h; series mostly up to 46.1 µM; activity, negative = toxicity: at the top concentration;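 as to activity, negative = toxicity: 0% = DMSO wells and -100% = cell-free medium wells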
How it was run: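 CellTiter-Glo luminescence after 48 h compound exposure at 37 degrees C of IDH1-knockdown HT-1080 cells in 5% FBS RPMI. %Activity scaled between DMSO wells and cell-free media wells, with curves fitted and assigned curve classes.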
Potency is read from the fitted curve at half-maximal effect.

Compared with `OC[C@H]1O[C@@H](c2nc(-c3nc(-c4ccc(F)cc4)no3)cs2)[C@H](O)[C@@H](O)[C@H]1O`, `COC(=O)C[C@H]1C=C[C@H](NC(=O)c2ccc(F)cc2)[C@@H](CO)O1` is lower in “activity, negative = toxicity” value: 9.85% for the first, -11.6% for the second.

Compared with `O=C1CCCC2=C1C(c1ccccc1)n1c(s/c(=C/c3cccc(F)c3)c1=O)=N2` (centres undefined), `CCOC(=O)C1=C(C)N=c2s/c(=C\C(=O)OC)c(=O)n2C1c1ccc(OC)cc1` (centres undefined) is lower in “activity, negative = toxicity” value: 20.1% for the first, 3.8% for the second.

Compared with `COc1ccc(S(=O)(=O)NC(=O)C2(C)CCN2C(=O)c2ccccc2CCc2ccccc2)cc1` (centres undefined), `COc1ccc(S(=O)(=O)NC(=O)C2(C)CCN2C(=O)COc2ccc(Cl)cc2)cc1` (centres undefined) is lower in “activity, negative = toxicity” value: 0.309% for the first, 0% for the second.

Compared with `C1=C(CCNc2ncnc3c2cnn3-c2ccccc2)CCCC1`, `Clc1cccc(-c2nc(NCC3CCCO3)c3ccccc3n2)c1` (centres undefined) is lower in “activity, negative = toxicity” value: -4.48% for the first, -27.2% for the second.

First: Cc1ccc(S(=O)(=O)N2CCC(C(=O)NCCC3=CCCCC3)CC2)cc1C
Second: O=C(c1cc(C2CCCCN2S(=O)(=O)c2ccccc2)on1)N1CCOCC1 (centres undefined)
The “activity, negative = toxicity” value of the first is lower: 1.26% for the first, 19.8% for the second.

First: CCOC(=O)c1ccc(-c2ccc(C(=O)Nc3cccnc3)o2)cc1
Second: CCOC(=O)c1cc(NC(=O)c2cccnc2)ccn1
The “activity, negative = toxicity” value of the first is lower: -18.7% for the first, 2.72% for the second.

Compared with `CCCCCC(=O)N1C[C@H](O)[C@@H](n2cc(COC(=O)c3ccccc3)nn2)C[C@@H]1c1ccc(C)cc1`, `O=C(OCc1cn([C@@H]2C[C@H](c3ccc(Cl)cc3)N(Cc3cccs3)C[C@H]2O)nn1)c1ccccc1` is higher in “activity, negative = toxicity” value: -9.31% for the first, 1.15% for the second.

Compared with `Cc1onc(-c2ccccc2)c1-c1nnc(COC(=O)c2ccc(N(C)C)cc2)o1`, `Cc1onc(-c2ccccc2Cl)c1C(=O)OCc1nnc(-c2ccccc2)o1` is higher in “activity, negative = toxicity” value: -11.6% for the first, -11% for the second.

Compared with `N#CCSc1nc(-c2ccccc2)nc2ccc(F)cc12`, `COc1ccc(C(=O)NN(C)c2nc(-c3ccccc3)cc(C)c2S(C)(=O)=O)cc1` is higher in “activity, negative = toxicity” value: -0.0349% for the first, 4.2% for the second.

Going from `CN1CCN(c2ccncc2S(=O)(=O)N2CCCC2)CC1` to `CC1(C)CCc2cc(S(=O)(=O)N3CCN(c4nc(-c5cccs5)nc5ccccc45)CC3)ccc2O1`, the “activity, negative = toxicity” value rises from 4.49% to 5.15%.

Going from `Cc1onc(-c2ccccc2Cl)c1C(=O)OCC(=O)c1ccccc1` to `CN(Cc1c(F)cccc1Cl)C(=O)COC(=O)Cn1cnc2ccccc2c1=O`, the “activity, negative = toxicity” value rises from -18.5% to 4.82%.

Going from `CC1(C)CC(=O)C=C(c2ccc(COC(=O)c3cc(F)cc(F)c3)cc2)C1=O` to `COC(=O)c1ccc2nc(-c3ccc(Cl)cc3)c(Cc3cccc(F)c3)n2c1`, the “activity, negative = toxicity” value rises from -10% to 9.38%.

First: Cc1onc(NC(=O)c2ccc([N+](=O)[O-])o2)c1Br
Second: O=C(Nc1ccc(Br)cn1)c1ccc([N+](=O)[O-])cc1Cl
The “activity, negative = toxicity” value of the first is lower: -35.8% for the first, -0.286% for the second.

First: CC1CC(NC(=S)N(C)C)CC(C)(C)C1 (centres undefined)
Second: CCOC(=O)C1(C)CCCN(C(=O)c2ccc(N(C)C)cc2)C1 (centres undefined)
The “activity, negative = toxicity” value of the first is lower: 3.3% for the first, 8.71% for the second.

Going from `COc1ccc(/C=C2\SC(=S)N(CCC(=O)N3CCOCC3)C2=O)cc1OC` to `COC(=O)[C@@]12C[C@@H](CC(=O)N3CCCCC3)C(=O)N(Cc3ccc4c(c3)OCO4)C1=CCC(C)(C)C2`, the “activity, negative = toxicity” value falls from 11.1% to -23.6%.

First: CCCCCn1nnnc1C1c2ccccc2C(=O)N1Cc1ccco1 (centres undefined)
Second: CCCc1cc(=O)[nH]c(SCC(=O)OCc2ccccc2)n1
The “activity, negative = toxicity” value of the first is higher: 14.3% for the first, 0.689% for the second.

First: c1ccc2cc3[nH]c(CN4CCCCC4)nc3cc2c1
Second: O=c1c2c3c(sc2n(CCN2CCCC2)c(=O)n1Cc1ccccc1)CCCCC3
The “activity, negative = toxicity” value of the first is lower: -4.75% for the first, -0.168% for the second.

Compared with `CC1(C(=O)NCc2ccc3c(c2)OCO3)CCN1C(=O)Cc1cccc2ccccc12` (centres undefined), `Cc1ccccc1S(=O)(=O)NC(=O)C1(C)CCN1C(=O)C1(c2ccc(Cl)cc2)CC1` (centres undefined) is higher in “activity, negative = toxicity” value: 2.6% for the first, 28% for the second.

Compared with `Nc1[nH]c(C(=O)c2ccccc2)c(-c2ccc(Br)cc2)c1C(=O)NC1CC1`, `CSc1ccccc1C(=O)Nc1cccc(C(C)=O)c1` is lower in “activity, negative = toxicity” value: 2.93% for the first, -6.03% for the second.

First: O=C(NCc1cccnc1)c1cc(C2CCCN(C(=O)CCCc3ccccc3)C2)on1 (centres undefined)
Second: C[C@@H]1CN([C@@H](C)CO)C(=O)CCCn2nncc2CO[C@@H]1CN(C)S(=O)(=O)c1ccc(-c2ccccc2)cc1
The “activity, negative = toxicity” value of the first is higher: 14% for the first, -1.95% for the second.

Going from `O=C(C[C@H]1C[C@@H]2c3cc(NC(=O)C4CCC4)ccc3O[C@@H]2[C@H](CO)O1)NC1CCCCC1` to `COC(=O)C[C@H]1C[C@@H]2c3cc(NC(=O)Nc4ccccc4)ccc3O[C@@H]2[C@@H](CO)O1`, the “activity, negative = toxicity” value falls from 10.6% to 4.69%.

Compared with `COc1ccc(S(=O)(=O)N(C)C)cc1NC(=O)COC(=O)c1n[nH]c2ccccc12`, `COc1ccc(C2Nc3ccc(NC(=O)COC(C)=O)cc3C(=O)N2Cc2ccccc2)cc1COc1ccc(NC(C)=O)cc1` (centres undefined) is lower in “activity, negative = toxicity” value: 0.573% for the first, -21.2% for the second.

Compared with `Cc1cccc(C(=O)Nc2ccc(C(=O)N/N=C/c3cccc(C)n3)cc2)c1`, `Cc1cccc(NC(=O)c2ccc(S(=O)(=O)N(C)c3ccccc3)cc2)n1` is lower in “activity, negative = toxicity” value: -19.7% for the first, -21.5% for the second.

First: CC(NC(=O)c1ccccc1F)c1cccc2ccccc12 (centres undefined)
Second: Cn1c(CC(=O)NNC(=O)c2ccccc2F)nc2ccccc21
The “activity, negative = toxicity” value of the first is lower: -0.529% for the first, 0% for the second.

Compared with `CC1=C(C(=O)N2CCOCC2)CC(CC(=O)NCCN2CCOCC2)C(=O)N1CCC1=CCCCC1` (centres undefined), `CCNC(=O)C1(C)CCCN(C(=O)c2c(C)noc2C)C1` (centres undefined) is lower in “activity, negative = toxicity” value: 7.72% for the first, 2.57% for the second.

Compared with `Cc1noc(C)c1S(=O)(=O)N(C)C[C@H]1OCCCC[C@@H](C)Oc2ccc(NC(=O)CCCN(C)C)cc2C(=O)N([C@H](C)CO)C[C@@H]1C`, `Cc1noc(C)c1C(=O)N1CCC1(C)C(=O)NS(=O)(=O)c1ccc(C#N)cc1` (centres undefined) is higher in “activity, negative = toxicity” value: 9.14% for the first, 21.7% for the second.

Compared with `CN1OC[C@@H]2CN[C@H](c3ccc(-c4ccccc4)cc3)C[C@@H]21`, `CN1OC[C@@H]2CN(S(=O)(=O)c3cccc(C(F)(F)F)c3)[C@H](c3ccc(-c4cc5ccccc5o4)cc3)C[C@@H]21` is higher in “activity, negative = toxicity” value: -1.25% for the first, 1.74% for the second.

Going from `COCCNC(=O)C1C(=O)Nc2ccccc2C(=O)N1c1ccc2c(c1)OCCO2` (centres undefined) to `COCCNC(=O)C1(C)CCCN(Cc2cccc(F)c2)C1` (centres undefined), the “activity, negative = toxicity” value falls from 21.6% to 9.99%.

Going from `Cn1c(=O)c2cc(NC(=O)NCCc3cccs3)ccc2n1Cc1cccc(C(F)(F)F)c1` to `Cc1cc2oc(=O)cc(CN(C)Cc3ccccc3)c2cc1Cl`, the “activity, negative = toxicity” value rises from -29% to 2.28%.

First: Clc1ccc(-c2cc(-c3ccccn3)on2)c(Cl)c1
Second: O=C(Nc1cccc(Cl)c1)c1cc([N+](=O)[O-])ccc1N1CCN(CCO)CC1
The “activity, negative = toxicity” value of the first is lower: -24.4% for the first, -0.581% for the second.

Compared with `CC(=O)c1cccc(NC(=S)N2CCCC2)c1`, `CCC(=O)c1ccc(N2CCN(C(=O)c3cc([N+](=O)[O-])ccc3F)CC2)c(F)c1` is lower in “activity, negative = toxicity” value: 11.1% for the first, 2.7% for the second.

First: Cc1ccc2[nH]c(C(=O)O)c(NC(=O)c3ccccc3[N+](=O)[O-])c2c1
Second: CCOC(=O)/C(=C\c1ccc([N+](=O)[O-])cc1)C(=O)c1cc(C(C)=O)c(Nc2ccccc2)s1
The “activity, negative = toxicity” value of the first is lower: 9.67% for the first, 17.6% for the second.

Compared with `Cc1nn(-c2ccccc2)c(Cl)c1/C=N/NC(=O)c1nn(C)cc1[N+](=O)[O-]`, `COC(=O)c1ccc2nc(-c3ccccc3)c(Cc3ccc(OC)cc3C)n2c1` is higher in “activity, negative = toxicity” value: -29.8% for the first, 5.54% for the second.

First: CC1(C)OC(=O)C2=C(C[C@@H](C3CCCC3)O[C@@H]2c2ccc(Cl)cc2)O1
Second: CC[C@@H]1CC2=C(C(=O)OC(C)(C)O2)[C@@H](CC)O1
The “activity, negative = toxicity” value of the first is higher: 8.76% for the first, -0.785% for the second.

Compared with `COc1ccc(C(C)(NC(C)=O)c2nc(-c3ccc(S(C)(=O)=O)cc3)cs2)cc1` (centres undefined), `CCN(c1ccccc1)S(=O)(=O)c1ccc(C(=O)Nc2nccs2)cc1` is higher in “activity, negative = toxicity” value: 8.14% for the first, 10% for the second.

First: Cn1c(=O)n(Cc2ccco2)c(=N)c2c3c(sc21)CCCC3
Second: COc1cccc(-c2nc3nc(C)cc(C)n3c2NC2CCCCC2)c1
The “activity, negative = toxicity” value of the first is lower: -10% for the first, 7.4% for the second.

First: COC(=O)C[C@H]1C=C[C@@H](NS(=O)(=O)c2ccc(C)cc2)[C@@H](CO)O1
Second: CNS(=O)(=O)c1ccc2c(c1)[nH]c(=S)n2C
The “activity, negative = toxicity” value of the first is higher: 15.1% for the first, -8.8% for the second.

For `CCOC(=O)NC(=O)/C(C#N)=C\c1ccccc1`, the “activity, negative = toxicity” value was 1.01%.

For `COc1ccc(OC)c(C2C3=C(N=c4s/c(=C\c5cccc(O)c5)c(=O)n42)c2ccccc2CC3)c1` (centres undefined), the Potency was 20.6 µM (active).
In the case of `O=C(NCCC1=CCCCC1)C1CCN(Cc2cnn(-c3ccccc3)c2-n2cccc2)CC1`, the Potency was 25.9 µM (active).
In the case of `CCOC(=O)c1ccc(NC(=O)c2cccnc2)cc1`, the Potency was 14.6 µM (active).
For `Clc1ccc2nc(-c3ccccc3)nc(C(Cl)Cl)c2c1`, the Potency was 7.31 µM (active).
For `Cc1[nH]c2ccccc2c1C(=O)COC(=O)c1c(-c2ccccc2)noc1C`, the Potency was 23.1 µM (active).
For `O=C(Nc1ccc(Br)cn1)c1ccc([N+](=O)[O-])o1`, the Potency was 10.3 µM (active).
With `CCCCCn1nnnc1-c1nc2cc3ccccc3cc2[nH]c1=O` the Potency was 7.31 µM (active).
With `CN(NC(=O)c1ccccc1F)c1nc(C(F)(F)F)nc2ccccc12` the Potency was 0.206 µM (active).
With `CSc1nc(N(C)NC(=O)c2cccc(C)c2)c2ccccc2n1` the Potency was 0.0461 µM (active).
With `Clc1ccc(-c2cc(C3CCNCC3)[nH]n2)c(Cl)c1` the Potency was 23.1 µM (active).
For `C=CCSc1nsc(NC(=O)Nc2cccc(C(C)=O)c2)n1`, the Potency was 16.4 µM (active).
In the case of `Cc1c(C(=O)N/N=C/c2ccccc2)[nH]c2c([N+](=O)[O-])cccc12`, the Potency was 0.517 µM (active).
For `CC(C)CC[n+]1ccn(C2=C([O-])c3ccccc3C(=O)/C2=N\S(=O)(=O)c2ccccc2)c1`, the Potency was 11.2 µM (active).
In the case of `CCN1CCN(c2ccc([N+](=O)[O-])cc2C(=O)c2ccc(Cl)cc2)CC1`, the Potency was 23.1 µM (active).
For `CN(C)CCCn1c(=O)n(Cc2ccccc2)c(=O)c2c3c(sc21)CCCCC3`, the Potency was 25.9 µM (active).
In the case of `CCCc1cc(=O)[nH]c(SCC(=O)c2c(N)n(CC(C)C)c(=O)n(C)c2=O)n1`, the Potency was 3.26 µM (active).
For `CCOC(=O)C(=Cc1ccccc1)C(=O)c1ccccc1`, the Potency was 18.4 µM (active).
With `C=CCN(CC=C)S(=O)(=O)c1ccc(C(=O)Nc2nc3c(s2)CCc2ccccc2-3)cc1` the Potency was 14.6 µM (active).

Compound `CCCc1cc(=O)[nH]c(SCC(=O)c2cc(C)n(CCC)c2C)n1` has an activity, negative = toxicity of 2.35% [at 9.24 µM].
